Screening results as filed in PubChem.
PLK1 PBD inh – blocks phosphopeptide binding to human PLK1 polo-box domain. P53350. Plk1 PBD binding of FITC phosphopeptide, fluorescence polarization. Potency, µM, for the others: max response, negative = inhibition, actives largely listed as inhibitors. hit rate 2.8% among 360,000. AID 720504; further: potency means the concentration at half of the fitted maximal effect; series mostly up to about 57 µM; on the % scale 0 is the no-effect control and ±100 the full control effect; nearly all actives have a fitted effect of over 65% in size
BAZ2B inh – inhibitors of human BAZ2B bromodomain; Q9UIF8; Potency, µM (highest dose often 114 µM), without a hit: top-dose activity change, negative = inhibition, actives largely listed as inhibitors; AlphaScreen BAZ2B-H3K14Ac peptide displacement; AID 504333; hit rate 4.4% among 360,000; further: potency means the concentration at half of the fitted maximal effect; on the % scale 0 is the no-effect control and ±100 the full control effect; nearly all actives have a fitted effect of over 60% in size
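In this displacement format the biotinylated H3(5-23) peptide acetylated at Lys14 serves as ligand at 50 nM, with BAZ2B at 50 nM in PBS pH 7.4 containing 0.01% Tween-20. Donor and acceptor beads are 10 ug/mL final.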
JMJD2A Tudor – JMJD2A Tudor domain (human) inhibition. hit rate 4.4% among 390,000. AID 504339. Potency, µM (highest dose often 114 µM), for inactives: at the top dose activity change, negative = inhibition, hits mostly inhibitors. AlphaScreen JMJD2A-Tudor / H3K4me3 peptide binding. O75164; further: potency means the concentration at half of the fitted maximal effect; on the % scale 0 is the no-effect control and ±100 the full control effect; nearly all actives have a fitted effect of over 50% in size
G9a inh – inhibitors of human histone lysine methyltransferase G9a. Q96KQ7. G9a H3K9 monomethylation, AlphaScreen, 2 h. Potency, µM (titrated, usually from 102 µM), for inactives: at the highest dose activity, negative = inhibition, hits mostly inhibitors. hit rate 8.8% among 350,000; further: potency means the concentration at half of the fitted maximal effect; on the % scale 0 is the no-effect control and ±100 the full control effect; nearly all actives have a fitted effect of over 75% in size
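Using a bead-based AlphaScreen, monomethylated H3K9 product from 2 h room-temperature reactions (G9a 20 nM, peptide 500 nM, SAM 20 uM) was detected with 0.5 ug/mL rabbit anti-H3K9me1 antibody.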
PI5P4K alpha inh – inhibitors of human PI5P4K alpha. P48426. PI5P4Kalpha enzyme, ADP-Glo luminescence, 60 min; stronger effect = lower value. max response, %. hit rate 1.2% among 330,000. AID 652105; active means max response of -50% or lower; inconclusive means between -30% and -50%; inactive means -30% or higher; further: value at the top dose of about 77 µM; on the % scale 0 is the no-effect control and ±100 the full control effect
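ADP-Glo luminescence end-point read after a 60 min room-temperature kinase reaction of PI5P4Kalpha plus substrate, initiated with ATP at 5 microM final. Buffer: 0.038 M HEPES pH 7.4, EGTA, 0.1% CHAPS, 5% DMSO.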
HP1b chromo inh – HP1-beta chromodomain-methylated histone interaction inhibition; P83916; AlphaScreen HP1-beta / biotin-H3K9me3 peptide binding; Potency, µM (titrated, usually from 114 µM), for inactives: at the highest dose activity change, negative = inhibition, usual class: inhibitors; hit rate 0.56% among 390,000; AID 540317; further: potency means the concentration at half of the fitted maximal effect; nearly all actives have a fitted effect of over 70% in size
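HP1-beta protein (50 nM final) preincubated 30 min at room temperature with biotinylated H3(1-18)K9me3 peptide (50 nM) in PBS pH 7.4, 0.01% Tween-20, then compound added for 30 min. AlphaScreen streptavidin donor/nickel chelate acceptor beads (10 ug/mL final), 30 min dark, luminescence read.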
Starred values were filed as active, the others as inactive; ? = inconclusive; . = no result given; ! = a repeat was not active; [ ] = dose if it differs, or a comment. In the library only some 12% were active in any assay of this set; here they are far more common. Unless noted, the call rests on the fitted dose curve; in most records, active means well fitted curve in the direction sought with a large enough effect; inconclusive means small, poorly fitted or top-dose-only effect, or another doubt; inactive means no such curve, though single readings can be large; an effect the other way counts as inactive or inconclusive.

SMILES	PLK1 PBD inh	BAZ2B inh	JMJD2A Tudor	G9a inh	PI5P4K alpha inh	HP1b chromo inh
Cc1ccc(NC(=O)c2cccnc2)cc1C	-2%	4%	-11%	-10%[0.501 µM]	-4	23%
Cc1ccc(CN2CCN(/N=C/C=C/c3ccccc3[N+](=O)[O-])CC2)cc1	-20%	20µM*	14µM*	20µM*	3	18µM*
CC1CCCN(CCC(=O)c2ccccc2)C1 (configuration not stated)	13µM*	.	1%	.	-1	16%[57 µM]
COCCSc1ccccc1C(=O)Nc1ccncc1	-3%	2%	-1%	?	.	11%
COc1cc(C(C[N+](=O)[O-])c2c(C)[nH]c3ccccc23)ccc1O (configuration not stated)	?	40µM*	?	?	-6	-36%
COc1ccccc1OCCC(=O)NCc1ccc2c(c1)OCO2	30µM*	-4%	35µM*	-32%	?	-26%
COc1cccc(N2CC(NC(=O)c3ccc(S(=O)(=O)N4CCOCC4)cc3)CC2=O)c1 (configuration not stated)	.	-9%	-17%	-46%[59 µM]	.	50%
COc1ccc(N=C2C(=O)Nc3ccccc32)cc1	-8%	6%	-24%	?	.	-2%
O=C(/C(=C/O)N=Nc1ccccc1)c1ccncc1	-6%	?	?	-2%[59 µM]	-17	-15%
COc1ccccc1C(=O)NC(=S)/C=C1/N(C)c2ccccc2C1(C)C	-19%	11µM*	16µM*	10µM*	15	-85%
COc1ccc(-c2c3c(=O)n(C)c(=O)n(C)c3cn2-c2ccc(O)cc2)cc1	-20%	79µM*	-32%	-5%[12.7 µM]	-4	?
O=[N+]([O-])c1ccccc1NC1CCN(Cc2ccccc2)CC1	0%	40µM*	?	.	-2	?
Cc1ccc(C2Cc3cc(O)c(O)cc3CN2)cc1 (configuration not stated)	-7%	.	8.9µM*	.	3	?
CC1CCN(C(=O)C(C)NCc2ccc(F)cc2)CC1 (configuration not stated)	17µM*	50µM*	10µM*	7.1µM*	-8	20%
COC(=O)c1ccccc1C(=O)N(c1ccccc1)c1ccccc1	-3%	.	-9%	.	2	8%
CC1CC(C)CN(CCOc2ccccc2-c2ccccc2)C1 (configuration not stated)	5%	-36%	13µM*	?	-3	-27%
Cc1ccccc1NS(=O)(=O)c1ccc2oc(=O)ccc2c1	3%	1%	8%	?	-1	33%
C=CCn1c(NC(=O)c2ccc(Br)o2)c(C(=O)OCC)sc1=S	6.7µM*	-30%	89µM*	3.2µM*	.	-39%
CC(=O)Nc1ccc(-n2nnnc2SCC(=O)NC2CCCC2)cc1	-13%	-2%	-9%	-6%	6	2%
O=C(CNC(=O)c1ccco1)Nc1ccc(F)cc1	27µM*	-6%	-16%	15%[12.7 µM]	-10	-9%
CCOC(=O)c1c(/N=C/c2ccccc2O)sc2c1CCC2	?	-30%	-27%	71µM*	-11	-7%
C=CCn1c(SCCOc2ccccc2)nnc1C(C)NC(=O)c1ccccc1 (configuration not stated)	4%	8%	-12%	17%	2	39%
O=C(/C=C/[C@H]1O[C@@H](n2ccc(=O)[nH]c2=O)[C@H](O)[C@@H]1O)NCc1ccccc1	-7%	.	.	.	-1	.
O=C(c1ccco1)N1CCN(C(c2ccc(Cl)cc2)c2nnnn2CC2CCCO2)CC1 (configuration not stated)	-7%	?	79µM*	-47%[12.7 µM]	-2	0%
Cc1ccc(CNC(=O)CCC2CCCN(Cc3cccc4cccnc34)C2)o1 (configuration not stated)	-8%	?	-32%	40µM*	1	3%
SMILES	PLK1 PBD inh	BAZ2B inh	JMJD2A Tudor	G9a inh	PI5P4K alpha inh	HP1b chromo inh
NC(=O)C1CCN(C(=O)c2ccc3ncsc3c2)CC1	1%	.	.	.	-7	.
Cc1ccc(NC(=O)C2CC(=O)N(c3ccc(OC(C)C)cc3)C2)cc1 (configuration not stated)	.	-1%	-15%	8%[59 µM]	.	37%
Cc1ccc(Cn2c(SCc3ccc(C(=O)O)cc3)nc3cccnc32)cc1	.	-2%	0%	4%[59 µM]	.	47%
Cc1ccc(NC(=O)C(=O)NN)cc1	-13%	?	-13%	50µM*	1	19%
CCOC(=O)CN1NC2(CCC(C(C)(C)C)CC2)NC1=S (configuration not stated)	-2%	?	40µM*	14%[12.7 µM]	-29	32%
CCOC(=O)c1cc(OC(=O)c2ccc(C)cc2)n(-c2ccccc2)n1	.	13%	-12%	53%[59 µM]	.	89%
Cc1cccn2c(=O)cc(CSc3nnc(NC(=O)COc4ccccc4)s3)nc12	.	28µM*	56µM*	-27%[12.7 µM]	.	36%[57 µM]
O=C(NCC(c1cccs1)S(=O)(=O)c1cccs1)c1ccccc1 (configuration not stated)	.	-3%	0%	8%[59 µM]	.	32%
N#Cc1ccccc1S(=O)(=O)N1CCN(C(=O)c2cc3c(s2)CCC3)CC1	-27%	?	?	35µM*	?	-17%
O=C(c1cc(S(=O)(=O)N2CCOCC2)ccc1Cl)N1CCCCC1CO (configuration not stated)	-4%	.	-5%	.	0	-23%
Fc1ccccc1Cn1nnc2c(-n3ccnc3)ncnc21	24µM*	2%	56µM*	-30%	-1	-11%
CCOc1cc(C#N)c(NC(=O)c2cccc(S(=O)(=O)N3CCOCC3)c2)cc1OCC	.	?	-8%	-42%[59 µM]	.	20%
COc1ccc(NC(=S)N=Nc2c(O)[nH]c3ccccc23)cc1	-4%	-27%	-13%	-34%	-18	4%
CCOC(=O)NC(=O)/C(C#N)=N\Nc1ccc(Cl)cc1	-4%	-37%	-23%	-25%	-23	-9%
CC(=O)Nc1ccccc1-c1nc2ccccc2n(CC(=O)c2ccc(Br)cc2)c1=O	.	-25%	-2%	-11%[59 µM]	.	24%
Cc1cccc(/N=C/c2c(O)c3ccccc3oc2=O)n1	-2%	-35%	-11%	-37%[12.7 µM]	5	2%
COC(=O)[C@@]1(Cc2ccccc2)[C@H]2C(=O)N(Cc3ccccc3)C(=O)[C@H]2[C@H]2CN=C(SCc3ccccc3)N21	-7%	.	?	.	4	29%
CNC(=O)c1nnsc1S(=O)c1ccc(Cl)cc1 (configuration not stated)	0.95µM*	-2%	-32%	35µM*	?	-6%
CNC(=O)/C(C#N)=C\c1ccc(CNS(=O)(=O)c2ccc(Cl)cc2)o1	17µM*	?	-17%[11.4 µM]	?	-13	-7%
